TDP1 cell noCPT = qHTS for Inhibitors of human tyrosyl-DNA phosphodiesterase 1 (TDP1): qHTS in cells in absence of CPT; DT40 Tdp1-/- hTDP1 cells, no CPT, ATP luminescence, 48 h; Potency, µM (highest dose often 46.2 µM), inactives show at the top dose activity change, negative = growth inhibition, actives largely listed as inhibitors; 420,000 compounds, 15% hits; further: potency means the concentration at half of the fitted maximal effect; nearly all actives have a fitted effect of over 55% in size
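Compound effects on proliferation are scored in DT40 Tdp1-/-;hTDP1 cells in the absence of CPT. ATP levels (CellTiter-Glo luminescence) are recorded after a ≥48 hr, 37 °C incubation.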
TDP1 cell CPT = DT40-hTDP1 cell growth loss with CPT; chicken DT40 Tdp1-/-;hTDP1 cells + 20 nM CPT, ATP luminescence, 48 h; Potency, µM (series often up to 46.2 µM), without a hit: at the highest dose activity change, negative = growth inhibition, usual class: inhibitors; AID 686979; 420,000 compounds, 12% hits; further: potency means the concentration at half of the fitted maximal effect; nearly all actives have a fitted effect of over 55% in size
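Chicken DT40 Tdp1-/- cells stably complemented with human TDP1 were seeded at 400 cells/well in medium containing 20 nM camptothecin, exposed to pin-transferred compounds, and grown at 37 °C for at least 48 hr. Viability was read as ATP luminescence.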
IL1B secr inh = inflammasome signaling inhibition, IL-1 beta readout; THP-1 LPS/ATP IL-1B secretion, AlphaLISA, 16 h; hits give low values; activity change, % at 57.5 µM; 360,000 compounds, 4.7% hits; AID 743279; in the data active means activity change below about -50%; inconclusive means mostly about -30% to -49%
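THP-1 cells pretreated 1 hr with compounds (up to 57.5 uM final), then stimulated with LPS (250 ng/mL final) plus ATP (1.25 mM final); secreted IL-1B measured by AlphaLISA after 16 hr, decreased signal indicating inhibition.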
HT1080-NT tox = kills 2HG-producing HT-1080-NT fibrosarcoma cells; HT-1080-NT fibrosarcoma viability, CellTiter-Glo ATP luminescence, 48 h; Potency, µM (top dose mostly 46.1 µM), without a hit: top-dose activity, negative = less viability, hits mostly cytotoxic; 360,000 compounds, 1.6% hits; AID 686970;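 further: NT is the 2HG producing partner of a matched IDH1 knockdown line; potency means the concentration at half of the fitted maximal effect; 0% = DMSO-treated cells and -100% = media-only wells without cells; nearly all actives have a fitted effect of over 55% in size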
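Toxicity toward the 2HG-producing NT line was scored as %Activity, normalised to DMSO and no-cell wells, from CellTiter-Glo luminescence after 48 hours' treatment.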
ALOX12 inh = inhibitors of human 12S-lipoxygenase ALOX12; purified 12hLO, xylenol orange hydroperoxide absorbance; AID 1671190; P18054; 580,000 compounds, 1.1% hits; Potency, µM (titrated, usually from 108 µM), for the others: top-dose activity change, negative = inhibition, actives largely listed as inhibitors; further: potency means the concentration at half of the fitted maximal effect
Target sequence (P18054 whole entry, looked up): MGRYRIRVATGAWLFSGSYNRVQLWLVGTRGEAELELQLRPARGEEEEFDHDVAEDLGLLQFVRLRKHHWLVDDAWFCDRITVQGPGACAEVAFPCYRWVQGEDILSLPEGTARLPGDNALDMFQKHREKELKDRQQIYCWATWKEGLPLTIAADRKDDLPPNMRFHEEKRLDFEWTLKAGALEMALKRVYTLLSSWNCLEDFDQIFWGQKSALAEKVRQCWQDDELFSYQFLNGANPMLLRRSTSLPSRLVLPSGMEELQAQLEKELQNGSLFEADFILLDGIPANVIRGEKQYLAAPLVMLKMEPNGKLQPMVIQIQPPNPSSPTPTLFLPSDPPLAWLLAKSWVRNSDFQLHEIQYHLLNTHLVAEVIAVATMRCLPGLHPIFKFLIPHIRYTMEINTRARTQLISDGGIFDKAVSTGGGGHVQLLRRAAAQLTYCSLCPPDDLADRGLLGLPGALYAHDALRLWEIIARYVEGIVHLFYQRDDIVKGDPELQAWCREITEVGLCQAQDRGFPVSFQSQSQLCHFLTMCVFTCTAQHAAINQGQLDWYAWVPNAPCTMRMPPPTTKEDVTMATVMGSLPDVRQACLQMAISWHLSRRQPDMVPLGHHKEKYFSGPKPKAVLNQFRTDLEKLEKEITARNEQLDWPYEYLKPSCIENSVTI
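Purified human 12hLO (150 nM final) in 25 mM Hepes, 0.01% Triton X-100, pH 7.0 was preincubated 15 min at room temperature with compound. Then 40 uM arachidonic acid was added, 30 min. Hydroperoxide was read by Fe-XO absorbance ratio 573/405 nm.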
HT1080 IDH1KD tx = HT-1080 IDH1 knockdown cell toxicity (counter line); AID 686971; 360,000 compounds, 2% hits; Potency, µM (highest dose often 46.1 µM), without a hit: at the highest dose activity, negative = toxicity, actives largely listed as cytotoxic; HT-1080 IDH1 knockdown viability, ATP luminescence, 48 h;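 further: potency means the concentration at half of the fitted maximal effect; 0% = DMSO wells and -100% = cell-free medium wells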
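After a 2 h attachment period, IDH1KD HT-1080 cells took pin-transferred compound for 48 h at 37 °C; ATP-based luminescence after 10 min room-temperature reagent incubation reported viability.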
* hit, by the source's call; [ ] = another dose, or the depositor's remark. The sample as a whole holds a higher share of hits than the screen did. Unless noted, the call rests on the fitted dose curve; in most records, active means well fitted curve in the direction sought with a large enough effect; inconclusive means small, poorly fitted or top-dose-only effect, or another doubt; inactive means no such curve, though single readings can be large; an effect the other way counts as inactive or inconclusive. Unless noted, on the % scale 0 is the no-effect control and ±100 the full control effect.

How did Clc1ccc(-c2csc(Nc3ccccc3)[n+]2Cc2ccco2)c(Cl)c1 do in these assays?
TDP1 cell noCPT: 23.1µM*; TDP1 cell CPT: inconclusive; IL1B secr inh: -8.4; HT1080-NT tox: -2.2%; ALOX12 inh: inconclusive; HT1080 IDH1KD tx: inconclusive

Results for Cc1noc(C)c1-c1cc2cc(CN(C)C)oc2c(N2CCOCC2)n1 ?
ALOX12 inh: 1.5%[176 µM]

How did O=C(CSc1ncnc2ccccc12)NCc1ccccc1 do in these assays?
ALOX12 inh: -12.3%

How did COc1cc(Br)cc(-c2nc3c(c(=O)[nH]c(=O)n3Cc3ccccc3)n2C)c1O do in these assays?
TDP1 cell noCPT: 23.1µM*; TDP1 cell CPT: 16.4µM*; IL1B secr inh: 27.8; HT1080-NT tox: -0.7%; ALOX12 inh: 0.0%; HT1080 IDH1KD tx: -1.7%

Results for CCn1nc(NC(=O)c2ccco2)c2cc3cc(C)ccc3nc21 ?
TDP1 cell noCPT: inconclusive; TDP1 cell CPT: inconclusive; IL1B secr inh: -50.2*; HT1080-NT tox: -0.5%; ALOX12 inh: inconclusive; HT1080 IDH1KD tx: 0.2%

Results for CC(C)NC(=O)C1(C)CCCN1C/C=C/c1ccccc1 (stereo unspecified) ?
TDP1 cell noCPT: 23.1µM*; TDP1 cell CPT: 20.6µM*; IL1B secr inh: 36.6; HT1080-NT tox: 17.5%; ALOX12 inh: inconclusive; HT1080 IDH1KD tx: -3.4%

How did O=C(CSc1nc2ccccc2c(=O)n1-c1ccc(F)cc1F)NC(=O)NC1CCCC1 do in these assays?
ALOX12 inh: -0.7%

Results for Cc1cc(Br)cn2c(Cc3cccc(Cl)c3)c(-c3cccc(Cl)c3)nc12 ?
TDP1 cell noCPT: 25.9µM*; TDP1 cell CPT: inconclusive; IL1B secr inh: 9.1; HT1080-NT tox: -5.2%; ALOX12 inh: inconclusive; HT1080 IDH1KD tx: -0.8%

How did COCC(=O)N[C@H]1CO[C@H]2[C@@H]1OC[C@@H]2Nc1nccc(-c2ccc(OC)cc2)n1 do in these assays?
ALOX12 inh: 38.7%[176 µM]

What do the screens show for `COc1ccc(Cl)cc1S(=O)(=O)n1cnc2ccccc21`?
TDP1 cell noCPT: inconclusive; TDP1 cell CPT: 23.1µM*; IL1B secr inh: 7.0; HT1080-NT tox: -5.7%; ALOX12 inh: 3.7%; HT1080 IDH1KD tx: -7.5%

Results for O=C(c1nc2ccccn2c1CN1CCC(Cc2ccccc2)CC1)N1CCCC1 ?
TDP1 cell noCPT: 23.1µM*; TDP1 cell CPT: inconclusive; IL1B secr inh: -6.2; HT1080-NT tox: -4.1%; ALOX12 inh: -9.9%; HT1080 IDH1KD tx: 2.9%

Results for O=C(CSc1nnnn1C1CCCC1)c1ccc2c(c1)OCCO2 ?
TDP1 cell noCPT: inconclusive; TDP1 cell CPT: 20.6µM*; IL1B secr inh: inconclusive; HT1080-NT tox: 1.1%; ALOX12 inh: -17.0%; HT1080 IDH1KD tx: -1.2%[9.24 µM]

What do the screens show for `Cc1ccccc1-c1nccc(Nc2ccc(F)cc2)n1`?
TDP1 cell noCPT: inconclusive; TDP1 cell CPT: inconclusive; ALOX12 inh: -15.8%

Results for Cc1c(C(=O)Nc2ccc(C(=O)Nc3ccccc3)cc2)cccc1[N+](=O)[O-] ?
TDP1 cell noCPT: -10.9%; TDP1 cell CPT: -21.7%; IL1B secr inh: -14.3; HT1080-NT tox: 0.0%; ALOX12 inh: -7.2%; HT1080 IDH1KD tx: -5.1%

What do the screens show for `COc1ccc(NC(=O)c2cccc3c(-c4cnn(C)c4)coc23)cc1`?
TDP1 cell noCPT: 23.1µM*; TDP1 cell CPT: inconclusive; IL1B secr inh: inconclusive; HT1080-NT tox: -11.2%; ALOX12 inh: inconclusive; HT1080 IDH1KD tx: -19.9%

Results for CCOC(=O)NCc1cccc(CNC(=O)OCC)c1 ?
ALOX12 inh: -24.0%

How did COc1cccc(C2CC(=O)Nc3cc(OC)c(OC)cc32)c1 (stereo unspecified) do in these assays?
TDP1 cell noCPT: -25.1%; TDP1 cell CPT: -25.8%; IL1B secr inh: 21.3; HT1080-NT tox: -2.0%; ALOX12 inh: 8.7%; HT1080 IDH1KD tx: 8.8%

How did Cc1ccc(C2Nc3cccc4cccc(c34)N2)s1 do in these assays?
TDP1 cell noCPT: 18.4µM*; TDP1 cell CPT: inconclusive; IL1B secr inh: -8.2; HT1080-NT tox: -7.7%; ALOX12 inh: inconclusive; HT1080 IDH1KD tx: -13.0%

Assay outcomes as filed in PubChem BioAssay.
